Each structure is given as a SMILES string. Records with an inconclusive call do not appear. The source made the active and inactive calls. The calls were made as follows: active = hit-call score of the fitted dose curve at least 0.9, where 1 is the maximum; inconclusive = response in the unintended direction; inactive = score below 0.9.

The target in experiment [1] is human AMP-activated Protein Kinase, alpha 1 (AMPKa1), PRKAA1 (gene 5562) (UniProt Q13131). The experiment is described as follows: NVS_ENZ_hAMPKa1: NovaScreen (NVS) Enzymatic Assay for human AMP-activated Protein Kinase, alpha 1 (AMPKa1) (AID 2283130). Put shortly: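 Recombinant human AMPKα1 activity was measured cell-free by fluorescent substrate conversion with electrophoretic mobility-shift separation, 1 h after dosing. Duplicate single-point screening was at 25 uM; actives (≥30% inhibition) were retested in concentration-response up to 50 uM.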

Experiment [2] addresses human Tyrosine Protein Kinase Receptor Tie-2 (Tie2), TEK (gene 7010) (UniProt Q02763). The experiment is described as follows: NVS_ENZ_hTie2: NovaScreen (NVS) Enzymatic Assay for human Tyrosine Protein Kinase Receptor Tie-2 (Tie2) (AID 2283225). Put shortly:
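Recombinant human Tie2 kinase activity was read cell-free by fluorescence with electrophoretic mobility shift, 1 hour after dosing. The screen used 25 uM in duplicate, then concentration-response up to 50 uM. Signal loss was scored against DMSO.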

The target of experiment [3] is rat Gamma-Aminobutyric Acid Type A Receptor BDZ, alpha 6 site (GABARa6), Gabra6 (gene 29708) (UniProt P30191). The experiment is described as follows: NVS_LGIC_rGABARa6: NovaScreen (NVS) Ligand-Gated Ion Channel Assay for rat Gamma-Aminobutyric Acid Type A Receptor BDZ, alpha 6 site (GABARa6) (AID 2283339). The essentials:
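Rat cerebellar membranes; radioligand binding, filtration and scintillation counting, read 1 h after dosing. Single-concentration duplicate screen at 25 uM, then concentration-response up to 50 uM for actives; loss of signal fitted versus DMSO baseline.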

The target in experiment [4] is Caspase-1 (Homo sapiens) (UniProt P29466). The experiment is described as follows: NVS_ENZ_hCASP1: NovaScreen (NVS) Enzymatic Assay for human Caspase 1 (CASP1) (AID 2283132). Put shortly:
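Cell-free enzymatic assay with E. coli-expressed recombinant protein; fluorescence intensity read 1 hour after dosing. Single-concentration duplicate screen at 25 uM, then concentration-response up to 50 uM; activity fitted relative to DMSO, loss of signal meaning inhibition.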

Experiment [5] addresses human Acetylcholinesterase (AChE), ACHE (gene 43) (UniProt P22303). The experiment can be described thus: NVS_ENZ_hAChE: NovaScreen (NVS) Enzymatic Assay for human Acetylcholinesterase (AChE) (AID 2283129). The essentials: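 Cell-free colorimetric enzyme-activity assay; compounds read 0.33 hour after dosing, loss of signal vs DMSO baseline. Primary screen in duplicate at 25 uM single concentration, with active compounds retested in concentration series.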

Experiment [6] concerns the target human Caspase 2 (CASP2), CASP2 (gene 835) (UniProt P42575). The experiment can be described thus: NVS_ENZ_hCASP2: NovaScreen (NVS) Enzymatic Assay for human Caspase 2 (CASP2) (AID 2283135). The essentials:
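E. coli-expressed enzyme in a cell-free protease assay, fluorescence read 1 h after dosing. Compounds at 25 uM in duplicate, with concentration-response up to 50 uM for hits; loss of signal against DMSO baseline.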

The target of experiment [7] is human Matrix Metalloproteinase-1 (MMP1), MMP1 (gene 4312) (UniProt P03956). The experiment can be described thus: NVS_ENZ_hMMP1: NovaScreen (NVS) Enzymatic Assay for human Matrix Metalloproteinase-1 (MMP1) (AID 2283181). The essentials:
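Human MMP1 enzyme activity measured by fluorescence 1 h after dosing, cell-free, with a specific substrate. Screened in duplicate at 25 uM; hits (e.g. 30% inhibition) run in concentration-response up to 50 uM; loss of signal versus DMSO.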

In experiment [8] the target is rat Acetylcholinesterase (AChE), Ache (gene 83817) (UniProt P37136). The experiment is described as follows: NVS_ENZ_rAChE: NovaScreen (NVS) Enzymatic Assay for rat Acetylcholinesterase (AChE) (AID 2283233). The essentials:
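Rat brain membrane acetylcholinesterase activity measured colorimetrically 0.33 h after compound addition, loss of signal relative to DMSO. Primary screen in duplicate at 25 uM; actives re-run as concentration-response with 50 uM top concentration.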

Experiment [9] addresses rat Oxytocin Receptor (OXT), Oxtr (gene 25342) (UniProt P70536). The experiment can be described thus: NVS_GPCR_rOXT: NovaScreen (NVS) G Protein-Coupled Receptor Assay for rat Oxytocin Receptor (OXT) (AID 2283330). Put shortly:
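Radioligand displacement on rat uterine membranes, 1 h incubation, filter-based scintillation counting. Chemicals were screened in duplicate at 25 uM, and those passing threshold were retested in concentration-response up to 50 uM. Loss of binding was fitted versus DMSO.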

Experiment [10] addresses rat Monoamine Oxidase, MAO-B, Central (MAOBC), Maob (gene 25750) (UniProt P19643). The experiment is described as follows: NVS_ENZ_rMAOBC: NovaScreen (NVS) Enzymatic Assay for rat Monoamine Oxidase, MAO-B, Central (MAOBC) (AID 2283238). Put shortly: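 Compounds were first tested in duplicate at 25 uM against MAO-B from rat brain tissue; those passing the inhibition threshold were retested in concentration series up to 50 uM. Radiodetection by scintillation counting at 1.17 h, analysed against DMSO baseline.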

Experiment [11] concerns the target bovine Gamma-Aminobutyric Acid Type A Receptor BDZ, alpha 1 site (GABARa1), GABRA1 (gene 780973) (UniProt P08219). The experiment is described as follows: NVS_LGIC_bGABARa1: NovaScreen (NVS) Ligand-Gated Ion Channel Assay for bovine Gamma-Aminobutyric Acid Type A Receptor BDZ, alpha 1 site (GABARa1) (AID 2283321). The essentials:
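Radioligand competition binding on bovine cortical membranes, 0.75 h, filter-based scintillation counting. Primary single concentration 25 uM in duplicate; actives rerun in concentration-response to 50 uM max. Loss of signal fitted versus DMSO.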

In experiment [12] the target is human Protein Tyrosine Phosphatase Receptor Type C (PTPRC), PTPRC (gene 5788) (UniProt P08575). The experiment is described as follows: NVS_ENZ_hPTPRC: NovaScreen (NVS) Enzymatic Assay for human Protein Tyrosine Phosphatase Receptor Type C (PTPRC) (AID 2283212). Put shortly:
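Yeast-extracted human PTPRC used in a cell-free colorimetric enzyme activity read-out, 1 h after dosing. Primary screen in duplicate at 25 uM; actives rerun in concentration-response up to 50 uM, DMSO as baseline.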

Experiment [13] addresses Voltage-dependent N-type calcium channel subunit alpha-1B (Rattus norvegicus) (UniProt Q02294). The experiment can be described thus: NVS_IC_rCaChN: NovaScreen (NVS) Ion Channel Assay for rat Calcium Channel, Type N (CaChN) (AID 2283317).

Sequence of human Acetylcholinesterase (AChE), ACHE (gene 43) (P22303 whole entry, looked up): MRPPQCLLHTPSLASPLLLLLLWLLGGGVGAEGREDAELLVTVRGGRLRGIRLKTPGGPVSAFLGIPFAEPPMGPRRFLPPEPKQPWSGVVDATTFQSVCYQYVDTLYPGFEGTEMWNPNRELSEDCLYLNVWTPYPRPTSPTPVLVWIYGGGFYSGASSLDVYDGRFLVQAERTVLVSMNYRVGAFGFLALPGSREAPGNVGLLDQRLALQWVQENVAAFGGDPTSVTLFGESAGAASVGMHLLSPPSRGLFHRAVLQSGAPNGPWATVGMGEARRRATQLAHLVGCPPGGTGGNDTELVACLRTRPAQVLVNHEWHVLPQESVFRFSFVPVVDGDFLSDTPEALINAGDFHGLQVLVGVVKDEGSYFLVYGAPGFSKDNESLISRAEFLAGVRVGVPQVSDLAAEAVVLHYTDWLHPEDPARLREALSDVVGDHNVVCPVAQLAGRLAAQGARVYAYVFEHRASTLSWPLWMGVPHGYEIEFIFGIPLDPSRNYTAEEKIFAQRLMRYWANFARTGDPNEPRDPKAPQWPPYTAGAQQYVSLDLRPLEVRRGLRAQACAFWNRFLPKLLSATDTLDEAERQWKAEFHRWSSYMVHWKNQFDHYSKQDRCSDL
Sequence of rat Acetylcholinesterase (AChE), Ache (gene 83817) (P37136 whole entry, looked up): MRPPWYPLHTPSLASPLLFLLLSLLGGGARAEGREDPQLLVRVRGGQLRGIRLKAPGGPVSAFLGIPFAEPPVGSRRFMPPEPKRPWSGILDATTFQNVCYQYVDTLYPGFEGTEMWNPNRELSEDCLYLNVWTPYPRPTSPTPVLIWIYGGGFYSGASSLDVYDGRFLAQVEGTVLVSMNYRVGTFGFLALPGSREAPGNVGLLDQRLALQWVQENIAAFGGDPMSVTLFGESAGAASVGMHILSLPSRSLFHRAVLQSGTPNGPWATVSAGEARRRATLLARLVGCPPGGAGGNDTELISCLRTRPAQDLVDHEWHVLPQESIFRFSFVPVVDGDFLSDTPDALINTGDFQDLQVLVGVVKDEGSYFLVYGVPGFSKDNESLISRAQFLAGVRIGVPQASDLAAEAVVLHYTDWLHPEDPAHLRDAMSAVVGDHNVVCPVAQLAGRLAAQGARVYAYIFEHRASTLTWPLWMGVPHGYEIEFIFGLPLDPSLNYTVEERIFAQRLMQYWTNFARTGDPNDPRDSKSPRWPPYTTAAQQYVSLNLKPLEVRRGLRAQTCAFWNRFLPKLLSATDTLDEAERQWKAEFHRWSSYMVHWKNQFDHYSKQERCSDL
Sequence of human Caspase 2 (CASP2), CASP2 (gene 835) (P42575 whole entry, looked up): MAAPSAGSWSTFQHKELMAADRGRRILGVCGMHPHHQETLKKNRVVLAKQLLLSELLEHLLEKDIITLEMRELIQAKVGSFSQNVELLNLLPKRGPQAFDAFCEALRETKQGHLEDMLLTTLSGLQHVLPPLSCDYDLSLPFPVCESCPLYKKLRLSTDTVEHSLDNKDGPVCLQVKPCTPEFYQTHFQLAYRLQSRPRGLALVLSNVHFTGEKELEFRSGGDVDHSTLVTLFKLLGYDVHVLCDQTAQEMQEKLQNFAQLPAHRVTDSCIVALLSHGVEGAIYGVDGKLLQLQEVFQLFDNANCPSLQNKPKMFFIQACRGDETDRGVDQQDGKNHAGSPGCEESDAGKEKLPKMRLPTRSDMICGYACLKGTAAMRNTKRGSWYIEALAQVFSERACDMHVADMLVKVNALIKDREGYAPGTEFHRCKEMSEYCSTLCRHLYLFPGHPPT
Sequence of human AMP-activated Protein Kinase, alpha 1 (AMPKa1), PRKAA1 (gene 5562) (Q13131 whole entry, looked up): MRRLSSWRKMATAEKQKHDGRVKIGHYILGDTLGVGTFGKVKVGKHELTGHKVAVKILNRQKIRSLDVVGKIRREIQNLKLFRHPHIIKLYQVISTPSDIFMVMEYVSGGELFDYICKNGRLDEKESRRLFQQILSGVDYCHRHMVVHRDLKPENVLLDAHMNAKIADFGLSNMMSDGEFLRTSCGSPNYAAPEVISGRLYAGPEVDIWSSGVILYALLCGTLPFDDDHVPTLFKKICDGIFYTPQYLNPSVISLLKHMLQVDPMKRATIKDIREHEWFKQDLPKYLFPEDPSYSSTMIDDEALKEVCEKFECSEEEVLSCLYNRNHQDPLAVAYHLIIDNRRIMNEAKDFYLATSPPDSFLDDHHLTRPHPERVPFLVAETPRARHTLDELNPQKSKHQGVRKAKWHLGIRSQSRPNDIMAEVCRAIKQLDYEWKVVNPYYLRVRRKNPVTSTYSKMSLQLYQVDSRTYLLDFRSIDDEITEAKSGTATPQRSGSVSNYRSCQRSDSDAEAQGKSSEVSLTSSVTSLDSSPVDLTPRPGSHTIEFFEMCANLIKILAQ
Sequence of rat Gamma-Aminobutyric Acid Type A Receptor BDZ, alpha 6 site (GABARa6), Gabra6 (gene 29708) (P30191 whole entry, looked up): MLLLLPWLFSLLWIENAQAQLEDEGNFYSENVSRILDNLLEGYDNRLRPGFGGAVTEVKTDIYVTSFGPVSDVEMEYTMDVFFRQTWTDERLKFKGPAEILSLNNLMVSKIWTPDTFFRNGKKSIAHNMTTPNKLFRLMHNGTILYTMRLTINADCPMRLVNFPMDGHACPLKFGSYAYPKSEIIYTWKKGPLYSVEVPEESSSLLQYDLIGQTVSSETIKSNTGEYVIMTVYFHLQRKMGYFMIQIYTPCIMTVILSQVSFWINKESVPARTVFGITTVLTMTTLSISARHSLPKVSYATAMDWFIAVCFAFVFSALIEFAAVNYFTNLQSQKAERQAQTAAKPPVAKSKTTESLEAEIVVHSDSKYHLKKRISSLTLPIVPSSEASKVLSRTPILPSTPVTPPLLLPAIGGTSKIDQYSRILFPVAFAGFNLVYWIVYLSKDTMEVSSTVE
Sequence of rat Oxytocin Receptor (OXT), Oxtr (gene 25342) (P70536 whole entry, looked up): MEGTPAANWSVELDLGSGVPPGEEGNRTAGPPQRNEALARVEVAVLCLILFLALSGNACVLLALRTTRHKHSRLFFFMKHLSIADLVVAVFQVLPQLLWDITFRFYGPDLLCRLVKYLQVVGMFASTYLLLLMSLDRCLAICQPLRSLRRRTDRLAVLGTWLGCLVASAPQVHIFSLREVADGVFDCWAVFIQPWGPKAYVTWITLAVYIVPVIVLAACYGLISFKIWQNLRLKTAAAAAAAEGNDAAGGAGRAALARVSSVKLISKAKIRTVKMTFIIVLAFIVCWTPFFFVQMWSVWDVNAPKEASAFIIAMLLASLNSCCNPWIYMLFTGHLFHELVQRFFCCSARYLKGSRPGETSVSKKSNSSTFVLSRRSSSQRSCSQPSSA
Sequence of human Tyrosine Protein Kinase Receptor Tie-2 (Tie2), TEK (gene 7010) (Q02763 whole entry, looked up): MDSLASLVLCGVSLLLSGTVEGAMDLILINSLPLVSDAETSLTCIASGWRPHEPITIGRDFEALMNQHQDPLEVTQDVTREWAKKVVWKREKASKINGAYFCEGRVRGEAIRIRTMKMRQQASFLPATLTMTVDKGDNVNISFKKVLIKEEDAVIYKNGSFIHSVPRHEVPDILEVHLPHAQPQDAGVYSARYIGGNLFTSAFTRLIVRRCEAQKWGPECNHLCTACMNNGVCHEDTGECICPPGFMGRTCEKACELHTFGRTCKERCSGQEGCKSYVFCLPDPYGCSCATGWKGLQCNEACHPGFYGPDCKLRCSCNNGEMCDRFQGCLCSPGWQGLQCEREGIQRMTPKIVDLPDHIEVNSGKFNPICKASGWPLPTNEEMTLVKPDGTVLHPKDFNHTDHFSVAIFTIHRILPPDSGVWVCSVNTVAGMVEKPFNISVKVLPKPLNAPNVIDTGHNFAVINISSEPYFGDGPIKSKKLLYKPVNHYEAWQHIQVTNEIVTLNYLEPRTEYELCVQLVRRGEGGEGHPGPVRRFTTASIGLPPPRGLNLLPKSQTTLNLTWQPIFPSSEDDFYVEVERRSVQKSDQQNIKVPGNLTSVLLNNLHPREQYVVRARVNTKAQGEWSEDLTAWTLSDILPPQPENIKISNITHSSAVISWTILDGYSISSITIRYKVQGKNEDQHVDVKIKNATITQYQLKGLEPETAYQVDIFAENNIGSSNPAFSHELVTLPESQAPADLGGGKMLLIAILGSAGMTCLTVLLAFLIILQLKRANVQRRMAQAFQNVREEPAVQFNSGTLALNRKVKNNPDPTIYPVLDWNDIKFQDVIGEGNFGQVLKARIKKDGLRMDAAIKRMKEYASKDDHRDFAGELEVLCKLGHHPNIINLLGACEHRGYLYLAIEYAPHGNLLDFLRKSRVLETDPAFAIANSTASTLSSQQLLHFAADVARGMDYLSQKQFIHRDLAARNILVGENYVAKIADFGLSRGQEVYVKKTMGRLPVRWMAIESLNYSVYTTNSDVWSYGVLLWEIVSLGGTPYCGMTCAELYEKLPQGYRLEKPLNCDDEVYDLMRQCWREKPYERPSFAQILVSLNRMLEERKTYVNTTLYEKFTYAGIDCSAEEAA
Sequence of human Matrix Metalloproteinase-1 (MMP1), MMP1 (gene 4312) (P03956 whole entry, looked up): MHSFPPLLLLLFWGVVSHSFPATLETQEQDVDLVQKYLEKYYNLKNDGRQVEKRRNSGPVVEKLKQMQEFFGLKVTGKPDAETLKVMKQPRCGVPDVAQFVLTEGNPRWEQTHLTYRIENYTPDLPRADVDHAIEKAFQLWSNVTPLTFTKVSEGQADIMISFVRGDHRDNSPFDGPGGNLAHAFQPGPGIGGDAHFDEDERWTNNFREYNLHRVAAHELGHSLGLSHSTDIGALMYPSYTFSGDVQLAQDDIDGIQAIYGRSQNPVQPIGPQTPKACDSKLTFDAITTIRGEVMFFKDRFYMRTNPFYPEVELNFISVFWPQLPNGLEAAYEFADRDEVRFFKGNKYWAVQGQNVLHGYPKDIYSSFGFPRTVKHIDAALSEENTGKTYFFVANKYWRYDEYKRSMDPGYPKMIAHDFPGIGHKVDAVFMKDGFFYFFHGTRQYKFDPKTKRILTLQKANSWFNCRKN

As to `C[Si]1(C)O[Si](C)(C)O[Si](C)(C)O[Si](C)(C)O1`, the result in experiment [1], in experiment [2] and in experiment [3] was inactive.
Consider `OC[C@H]1O[C@@](CO)(O[C@H]2O[C@H](CO)[C@@H](O)[C@H](O)[C@H]2O)[C@@H](O)[C@@H]1O`, for which the molecule was called inactive in [4].
On to `COc1ccc2cc(S(=O)(=O)N[C@H](CC(=O)N[C@H](Cc3ccc(CN4[C@H](C)CCC[C@@H]4C)cc3)C(=O)N(C)C(C)C)c3ccc4c(c3)OCO4)ccc2c1`, for which the molecule was called inactive in experiment [5], in experiment [6], in [7] and in [9]. The AC50 in [8] is 30.6 µM (active).
With `COCCOc1cc2cc(C(=O)NC3CCN(C(C)C)CC3)n(CC(=O)Nc3ccc(Cl)cn3)c2cn1`, the AC50 in experiment [5] is 29 µM (active); in experiment [8] it was 19 µM (active).
Take `c1ccc2c(c1)Cc1ccccc1-2`: the outcome in [5] and in experiment [6] was inactive.
For the molecule `CCOC(=O)c1ccc(C2CCC(NC[C@H](O)COc3ccc(O)c(NS(C)(=O)=O)c3)CC2)cc1` (stereo partly drawn), the figures for the AC50 in experiment [5], in experiment [8] and in experiment [10] were 23.4 µM (active), 15 µM (active) and 10.2 µM (active), respectively.
Turning to `CC[C@H]1CC[C@H](NCc2cc3c(cc2OC)[C@H]2C[C@H]2C(=O)N3C)[C@H](c2ccccc2)N1`, the values for the AC50 in experiment [5] and in experiment [8] were 20.5 µM (active) and 15.7 µM (active), respectively.
Turning to `C/C=C/C=C/C(=O)O`, the outcome in experiment [1] was inactive. In experiment [11], the AC50 was 20.9 µM (active).
Turning to `CS(=O)(=O)c1ccc([C@@H](C[C@H]2CCC(=O)C2)C(=O)Nc2cnccn2)cc1Cl`, the molecule was called inactive in experiment [5] and in [13]. In addition, in experiment [12], the AC50 was 16.6 µM (active).

The values above are taken from PubChem BioAssay (EPA / NIEHS).
